Structures are written as SMILES.

A word on the inhibition: it is the change of the read-out against control, counted positive when it falls.

The target of the assay is Glucose transporter (Leishmania mexicana) (UniProt O61059). Description: ST_JUDE_LEISH: Cytotoxicity at 2uM final concentration against transgenic Leishmania Mexicana promastigotes LmGT2 that are glucose transport deficient and complemented with the L. Mexicana glucose transporter 2. Activity is measured by DNA content using SYBR green in vitro. The format is functional.
Consider `COc1ccc2nc(C)cc(N/N=C/c3ccc([N+](=O)[O-])o3)c2c1`, for which the inhibition was 0.72%. Take `CNC(=O)c1ccccc1Nc1nc(Nc2ccc(C(=O)O)cc2)ncc1Cl`: the inhibition was 1.39%. Take `CC(C)C[C@H](Nc1ccnc(NCC2CCCCC2)n1)C(=O)NCCOc1ccccc1`: the inhibition was 2.47%.

As to `CC[C@H](C)CNC(=O)c1ccnc(-c2ccc(CNC3Cc4ccccc4C3)cc2)c1`, the inhibition is -0.69%. For `COc1ccc(CNCc2ccc(-c3ccc(CNCCc4ccccc4)cn3)cc2)cn1`, the inhibition stood at 1.46%. Turning to `O=C(Nc1ccc(-c2nc3ccccc3[nH]2)cc1)C1CCCN(CC2CC2)C1` (centres undefined), the inhibition was determined as 4.89%. With `c1cc(CN2CCN(CCN3CCOCC3)CC2)cc(-c2cccc(-c3nc4ccccc4[nH]3)c2)c1`, the inhibition was -1.97%.

For the compound `CCOC(=O)c1cnc2c(C(F)(F)F)cccc2c1Nc1ccc(O)cc1`, the inhibition was 9.59%. For the compound `CN1CCN(Cc2ccc(-c3cc4c(Nc5ccc(OCc6cccc(F)c6)c(Cl)c5)ncnc4s3)[nH]2)CC1`, the inhibition was 8.25%.

With `COc1ccc2[nH]ccc(=NN=Cc3cccc(F)c3)c2c1`, the inhibition was found to be 0.07%. Take `CCOc1cc(O)c(-c2nc(N)ncc2-c2ccc3c(c2)OCCO3)cc1CC`: the inhibition stood at 4.66%. As for `O=C(NC1CCCCC1)N(Cc1cccc(-c2cccc(CNC3CCCC3)c2)c1)C1CCN(Cc2ccccc2)CC1`, the figure is 7.71%; as for `Cc1[nH]c(C)c(-c2ccc(-c3ccc(OC(F)(F)F)cc3)cc2)c(=O)c1Br`, 3.37%; as for `CS(=O)(=O)c1cccc(-c2cnc3[nH]cc(-c4cccc(CCN)c4)c3c2)c1`, 8.44%. On to `Clc1cc(Nc2ccnc3ccc(Br)cc23)ccc1Oc1ccc2ccccc2c1Cl`, for which the inhibition turned out to be 1.22%. For `O=C(NCc1ccccc1)C1Cc2c([nH]c3ccc(Br)cc23)C2(CCN(Cc3ccccc3)CC2)N1` (centres undefined), the inhibition is 1.63%. As to `Fc1ccc2[nH]c(-c3ccc(-c4ccc(CNCCN5CCNCC5)cc4)cc3)nc2c1`, the inhibition was found to be 0.99%. Consider `CCn1cc(C=C2Oc3c(ccc(O)c3CN3CCCCC3C)C2=O)c2ccccc21` (centres undefined), for which the inhibition is 3.81%. In the case of `CC1(C)NC(=N)N=C(NOCC=Cc2ccccc2)N1`, the inhibition is 3.12%. Take `Cc1ccc(NC(=O)c2ccc(Cl)cc2)cc1-c1ccc(C(=O)Nc2ccncc2)cc1`: the inhibition was found to be 0.29%. The figure for `O=C(Nc1ccc(C(F)(F)F)cc1)c1cccc(S(=O)(=O)NCC2CCCN(CC3CCCCC3)C2)c1` (centres undefined) is 0.02%; for `O=C(c1ccc([N+](=O)[O-])o1)N1CCN(c2nc3c(F)cc(F)cc3s2)CC1` it is 7.31%; for `COCCNC(=O)C1CCN(C(c2ccc(Cl)cc2)c2ccc(Cl)cc2)CC1` it is 9.02%. Take `CCN(CC)CCOc1ccc(C(O)(C#CC(O)(c2ccccc2)c2ccc(OCCN(CC)CC)cc2)c2ccccc2)cc1` (centres undefined): the inhibition was found to be 1.94%. For `CC(CN(C)C)C(=O)Nc1ccc(-c2ccc(-c3nc4ccccc4[nH]3)cc2)cc1` (centres undefined), the inhibition amounted to 5.36%.

Regarding `NC1=NC(c2ccccc2)(c2ccccc2)C(=O)N1CCOc1ccccc1`, the inhibition was determined as 2%. In the case of `CCN1CCN(c2cc(C)c3cc(NC(=O)c4ccc([N+](=O)[O-])c(C)c4)ccc3n2)CC1`, the inhibition was 7.26%. `CCOC(=O)c1c(CN(CC)CC)n(-c2ccccc2)c2cc(Br)c(O)cc12`: the inhibition came to 1.76%. As for `CC(C)c1cn2c3c(cc(C(=O)N[C@@H](Cc4ccccc4)[C@H](O)CNC4CCOCC4)cc13)N(C)S(=O)(=O)CC2`, the figure is 3.22%; as for `CC(C)OCCCNC(=O)c1nc(-c2cccc(C(F)(F)F)c2)sc1C(C)C`, 4.46%; as for `Nc1nccc2ccc(OC3CCCCC3)cc12`, 1.91%. Regarding `Cc1ccc(Nc2nnc(SCC(=O)Nc3ccc(CN4CCCC4)cc3)s2)cc1`, the inhibition amounted to 0.85%.

Regarding `Cc1cccc(Cn2ccc3c(N)nc(N)nc32)c1`, the inhibition came to 3.04%.

In the case of `O=C(NCCCCCN1CCC(c2c[nH]c3ccccc23)CC1)Nc1cccc(C(F)(F)F)c1`, the inhibition was -2.66%. Regarding `CN1CCN(c2nsc3ccc(-c4ccc(NC(=O)Nc5ccccc5)cc4)cc23)CC1`, the inhibition was determined as 0.99%. Take `CC(C)C(=O)NC(Nc1ccc([N+](=O)[O-])cc1)C(Cl)(Cl)Cl` (centres undefined): the inhibition came to 1.48%. As for `COC(=O)c1noc(C)c1I`, the figure is 0.59%; as for `COc1ccc(CCC(C)N2CC(N)C(c3cn(C)c4cnccc34)C2)cc1` (centres undefined), 7.69%; as for `NC(=O)c1cc2nc(Nc3ccc(F)cc3)nc(Nc3ccc(S(N)(=O)=O)cc3)c2[nH]1`, 0.35%.
